The source of these data is patent publication US5487994, “Insertion and deletion mutants of FokI restriction endonuclease” (The Johns Hopkins University).

For this experiment, the target named is FokI endonuclease wild-type (Flavobacterium okeanokoites, UniProt P14870 P14870:2-579). The experiment is described as follows: filter; with poly(dI-dC), 1 mM EDTA, 22 C. The note with it: tags: expressed in E. coli RR1 from pRRSfokIR; label: 32P. The protocol: The filter binding assays were performed in duplicate using *Fok*I or mutant enzymes and the four different synthetic substrates, SEQ ID NO:12, SEQ ID NO:13, hemi-methylated oligonucleotide of SEQ ID NO:12 and hemi-methylated oligonucleotide of SEQ ID NO:13. Nine different concentrations for each of the enzymes were made by serial dilutions ([…], 2000, 667, 222, 74.1, 24.7, 8.23, 2.74 and 0.914 nM). The enzymes were mixed with 40 nM of each labelled substrate along with 50 μg/ml p(dI-dC) and 50 μg/ml BSA in 50 μl of buffer A[10 mM Tris. phosphate (pH 8.0), 7 mM 2-mercaptoethanol, 1 mM EDTA, 50 mM NaCl, and 10% (vol/vol) glycerol]. The samples were incubated at 22° C. for 1 hr and then loaded on to nitrocellulose filters. The filters were washed twice with 0.5 ml of buffer A, dried and counted using the scintillation counter.
Why does the four amino-acid residue insertions enable the mutant enzymes to cleave hemi-methylated DNA and not the larger inserts? The four codon insertions could increase the affinity of the mutants for the hemi-methylated DNA. The binding affinities of wild-type enzyme and both four codon insertion mutants were compared by filter binding assays using the synthetic oligonucleotide substrates (FIGS. 9A, 9B and 9C). The binding affinities were measured in the presence of non-specific DNA, poly dI-dC.

Chain of FokI endonuclease wild-type (P14870 2-579, one chain of several): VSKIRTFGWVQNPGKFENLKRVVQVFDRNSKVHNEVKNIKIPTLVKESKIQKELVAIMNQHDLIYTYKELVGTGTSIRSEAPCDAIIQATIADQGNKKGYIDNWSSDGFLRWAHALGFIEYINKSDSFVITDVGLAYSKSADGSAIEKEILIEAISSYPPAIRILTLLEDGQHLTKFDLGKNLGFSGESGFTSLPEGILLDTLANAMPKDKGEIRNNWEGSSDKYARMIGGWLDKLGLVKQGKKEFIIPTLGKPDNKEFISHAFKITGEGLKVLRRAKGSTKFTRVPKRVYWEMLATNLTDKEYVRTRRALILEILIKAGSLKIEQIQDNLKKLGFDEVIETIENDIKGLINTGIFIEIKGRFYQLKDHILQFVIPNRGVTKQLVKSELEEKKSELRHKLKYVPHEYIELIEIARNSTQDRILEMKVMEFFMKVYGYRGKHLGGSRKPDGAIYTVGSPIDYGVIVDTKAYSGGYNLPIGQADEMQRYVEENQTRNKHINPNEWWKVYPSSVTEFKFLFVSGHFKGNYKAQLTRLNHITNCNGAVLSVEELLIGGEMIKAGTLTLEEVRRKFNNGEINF

B1: hemi-methylated substrate (GGATG strand) (dsDNA)
DNA 1: CTAGAGTCAGAATTCGAAGACTTGCCGGATGATCTGCAGGCCAGCTGTGGCGTCTAAATTGA
DNA 2: AGCTTCAATTTAGACGCCACAGCTGGCCTGCAGATCATCCGGCAAGTCTTCGAATTCTGACT
modifications: N6-methyladenine in GGATG strand of FokI site
Turning to B1, the binding signal is ~100 fold less efficient than unmethylated.

B2: fully methylated substrate (dsDNA)
DNA 1: CTAGAGTCAGAATTCGAAGACTTGCCGGATGATCTGCAGGCCAGCTGTGGCGTCTAAATTGA
DNA 2: AGCTTCAATTTAGACGCCACAGCTGGCCTGCAGATCATCCGGCAAGTCTTCGAATTCTGACT
modifications: N6-methyladenine in both strands of FokI site
Turning to B2, the binding signal was ~100 fold less efficient than unmethylated.

B3: hemi-methylated substrate (CATCC strand) (dsDNA)
DNA 1: CTAGAGTCAGAATTCGAAGACTTGCCGGATGATCTGCAGGCCAGCTGTGGCGTCTAAATTGA
DNA 2: AGCTTCAATTTAGACGCCACAGCTGGCCTGCAGATCATCCGGCAAGTCTTCGAATTCTGACT
modifications: N6-methyladenine in CATCC strand of FokI site
For the molecule B3, the binding signal is ~100 fold less efficient than unmethylated.
